# Assay results reported in the supplement of paper PMC4022240.
# ± gives the standard deviation.
# T1: HaloTag-ATRX ADD domain (163-292)
# T1 chain: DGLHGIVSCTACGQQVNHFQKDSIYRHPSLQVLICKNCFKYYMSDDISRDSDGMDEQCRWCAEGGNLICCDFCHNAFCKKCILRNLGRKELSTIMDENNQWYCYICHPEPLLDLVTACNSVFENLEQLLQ
# Key:
# Test in all cases: peptide microarray binding signal (635 nm), min-max normalized on array (fraction of array maximum); higher = stronger binding
# Conditions in all cases: peptide region: H3 5-17
# [1] = biological target: T1, HaloTag-ATRX ADD domain (163-292)
# Procedure: (§1)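 Histone 13-mer peptides were synthesized as cellulose conjugates with a C-terminal 20-atom PEG linker and printed in triplicate on nitrocellulose. The sequence given is the unmodified backbone; PTMs (Kme1/2/3, Kac, Sph/Tph, Rme/Rme2a/Rme2s, Rcit) are listed in the label and the 'peptide modifications' condition. Slides were probed at 4 °C for 1 h with biotin-labelled (HQ)5-HaloTag reader fusions (ATRX-ADD, ING2-PHD) then streptavidin-Alexa647, or with rabbit histone antibodies then anti-rabbit Alexa647. The mean 635 nm signal of the triplicate spots was scaled 0-1 between the lowest and highest values on each array.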
# [2] = biological target: HaloTag-ING2 PHD (mouse Ing2 200-280)
# Procedure: as §1
# [3] = biological target: anti-H3K4me3 antibody ab8580
# Procedure: as §1
# [4] = biological target: anti-H3K9me3 antibody ab8898
# Procedure: as §1
# [5] = peptide modifications: H3K9ac, binder concentration: 1:2,000 dilution
# [6] = peptide modifications: H3K9ac, binder concentration: 1:10,000 dilution
# [7] = peptide modifications: H3K9me2 H3T11ph, binder concentration: 1:2,000 dilution
# [8] = peptide modifications: H3K9me2 H3T11ph, binder concentration: 1:10,000 dilution
# [9] = peptide modifications: H3K9me2 H3K14ac, binder concentration: 1:2,000 dilution
# [10] = peptide modifications: H3K9me2 H3K14ac, binder concentration: 1:10,000 dilution
# [11] = peptide modifications: H3K9ac H3K14me3, binder concentration: 1:2,000 dilution
# [12] = peptide modifications: H3K9ac H3K14me3, binder concentration: 1:10,000 dilution
# [13] = peptide modifications: H3K9me1, binder concentration: 1:2,000 dilution
# [14] = peptide modifications: H3K9me1, binder concentration: 1:10,000 dilution
# [15] = peptide modifications: H3K9me3, binder concentration: 1:2,000 dilution
# [16] = peptide modifications: H3K9me3, binder concentration: 1:10,000 dilution
# [17] = peptide modifications: H3K9me1 H3K14me3, binder concentration: 1:2,000 dilution
# [18] = peptide modifications: H3K9me1 H3K14me3, binder concentration: 1:10,000 dilution
# [19] = peptide modifications: H3K9me2 H3S10ph, binder concentration: 1:2,000 dilution
# [20] = peptide modifications: H3K9me2 H3S10ph, binder concentration: 1:10,000 dilution
# [21] = peptide modifications: H3K9me1 H3S10ph, binder concentration: 1:2,000 dilution
# [22] = peptide modifications: H3K9me1 H3S10ph, binder concentration: 1:10,000 dilution
# [23] = peptide modifications: H3K9me2 H3K14me1, binder concentration: 1:2,000 dilution
# [24] = peptide modifications: H3K9me2 H3K14me1, binder concentration: 1:10,000 dilution
binder,measurement,setting,value
QTARKSTGGKAPR [H3 5-17 Q T A R Kac S T G G K A P R],peptide microarray binding signal,"[1]; peptide modifications: H3K9ac, binder concentration: 50 nM",0.00263 ± 0.00033
same,peptide microarray binding signal,"[1]; peptide modifications: H3K9ac, binder concentration: 500 nM",0.00271 ± 0.00021
same,peptide microarray binding signal,"[2]; peptide modifications: H3K9ac, binder concentration: 10 nM",0.00352 ± 5e-05
same,peptide microarray binding signal,"[2]; peptide modifications: H3K9ac, binder concentration: 100 nM",0.002055 ± 2e-05
same,peptide microarray binding signal,[3]; [5],0.00123 ± 0.0001
same,peptide microarray binding signal,[3]; [6],0.00245 ± 0.00036
same,peptide microarray binding signal,[4]; [5],0.0011 ± 6.7e-05
same,peptide microarray binding signal,[4]; [6],0.00167 ± 7.4e-05
QTARKSTGGKAPR [H3 5-17 Q T A R Kme2 S Tph G G K A P R],peptide microarray binding signal,"[1]; peptide modifications: H3K9me2 H3T11ph, binder concentration: 50 nM",0.00201 ± 3.7e-05
same,peptide microarray binding signal,"[1]; peptide modifications: H3K9me2 H3T11ph, binder concentration: 500 nM",0.00319 ± 6.5e-05
same,peptide microarray binding signal,"[2]; peptide modifications: H3K9me2 H3T11ph, binder concentration: 10 nM",0.0031 ± 7.8e-05
same,peptide microarray binding signal,"[2]; peptide modifications: H3K9me2 H3T11ph, binder concentration: 100 nM",0.0022 ± 3.7e-05
same,peptide microarray binding signal,[3]; [7],0.000396 ± 7e-06
same,peptide microarray binding signal,[3]; [8],0.000799 ± 8.3e-06
same,peptide microarray binding signal,[4]; [7],0.0382 ± 0.01
same,peptide microarray binding signal,[4]; [8],0.0291 ± 0.0025
QTARKSTGGKAPR [H3 5-17 Q T A R Kme2 S T G G Kac A P R],peptide microarray binding signal,"[1]; peptide modifications: H3K9me2 H3K14ac, binder concentration: 50 nM",0.002382 ± 1.1e-05
same,peptide microarray binding signal,"[1]; peptide modifications: H3K9me2 H3K14ac, binder concentration: 500 nM",0.0103 ± 0.00014
same,peptide microarray binding signal,"[2]; peptide modifications: H3K9me2 H3K14ac, binder concentration: 10 nM",0.0115 ± 0.001
same,peptide microarray binding signal,"[2]; peptide modifications: H3K9me2 H3K14ac, binder concentration: 100 nM",0.00886 ± 0.0033
same,peptide microarray binding signal,[3]; [9],0.00225 ± 0.00054
same,peptide microarray binding signal,[3]; [10],0.00228 ± 0.00034
same,peptide microarray binding signal,[4]; [9],0.0906 ± 0.0013
same,peptide microarray binding signal,[4]; [10],0.0371 ± 0.015
QTARKSTGGKAPR [H3 5-17 Q T A R Kac S T G G Kme3 A P R],peptide microarray binding signal,"[1]; peptide modifications: H3K9ac H3K14me3, binder concentration: 50 nM",0.00755 ± 0.00045
same,peptide microarray binding signal,"[1]; peptide modifications: H3K9ac H3K14me3, binder concentration: 500 nM",0.0117 ± 0.00052
same,peptide microarray binding signal,"[2]; peptide modifications: H3K9ac H3K14me3, binder concentration: 10 nM",0.00758 ± 0.00031
same,peptide microarray binding signal,"[2]; peptide modifications: H3K9ac H3K14me3, binder concentration: 100 nM",0.00957 ± 0.00088
same,peptide microarray binding signal,[3]; [11],0.0161 ± 0.0026
same,peptide microarray binding signal,[3]; [12],0.0127 ± 0.0015
same,peptide microarray binding signal,[4]; [11],0.0416 ± 0.0084
same,peptide microarray binding signal,[4]; [12],0.0649 ± 0.082
QTARKSTGGKAPR [H3 5-17 Q T A R Kme S T G G K A P R],peptide microarray binding signal,"[1]; peptide modifications: H3K9me1, binder concentration: 50 nM",0.00445 ± 0.00012
same,peptide microarray binding signal,"[1]; peptide modifications: H3K9me1, binder concentration: 500 nM",0.00171 ± 7.9e-05
same,peptide microarray binding signal,"[2]; peptide modifications: H3K9me1, binder concentration: 10 nM",0.00448 ± 0.00018
same,peptide microarray binding signal,"[2]; peptide modifications: H3K9me1, binder concentration: 100 nM",0.002055 ± 2e-05
same,peptide microarray binding signal,[3]; [13],0.000642 ± 1.6e-05
same,peptide microarray binding signal,[3]; [14],0.0139 ± 0.012
same,peptide microarray binding signal,[4]; [13],0.0007551 ± 6.5e-06
same,peptide microarray binding signal,[4]; [14],0.00121 ± 2.4e-05
QTARKSTGGKAPR [H3 5-17 Q T A R Kme3 S T G G K A P R],peptide microarray binding signal,"[1]; peptide modifications: H3K9me3, binder concentration: 50 nM",0.00411 ± 0.00036
same,peptide microarray binding signal,"[1]; peptide modifications: H3K9me3, binder concentration: 500 nM",0.00362 ± 0.00095
same,peptide microarray binding signal,"[2]; peptide modifications: H3K9me3, binder concentration: 10 nM",0.00448 ± 6.1e-05
same,peptide microarray binding signal,"[2]; peptide modifications: H3K9me3, binder concentration: 100 nM",0.002126 ± 2.1e-05
same,peptide microarray binding signal,[3]; [15],0.00266 ± 0.00033
same,peptide microarray binding signal,[3]; [16],0.00519 ± 0.00032
same,peptide microarray binding signal,[4]; [15],0.00814 ± 0.0004
same,peptide microarray binding signal,[4]; [16],0.0129 ± 0.0011
QTARKSTGGKAPR [H3 5-17 Q T A R Kme S T G G Kme3 A P R],peptide microarray binding signal,"[1]; peptide modifications: H3K9me1 H3K14me3, binder concentration: 50 nM",0.00611 ± 0.00085
same,peptide microarray binding signal,"[1]; peptide modifications: H3K9me1 H3K14me3, binder concentration: 500 nM",0.011 ± 0.0017
same,peptide microarray binding signal,"[2]; peptide modifications: H3K9me1 H3K14me3, binder concentration: 10 nM",0.018 ± 0.003
same,peptide microarray binding signal,"[2]; peptide modifications: H3K9me1 H3K14me3, binder concentration: 100 nM",0.00935 ± 0.0036
same,peptide microarray binding signal,[3]; [17],0.0233 ± 0.01
same,peptide microarray binding signal,[3]; [18],0.0338 ± 0.015
same,peptide microarray binding signal,[4]; [17],0.0215 ± 0.0054
same,peptide microarray binding signal,[4]; [18],0.016 ± 0.0043
QTARKSTGGKAPR [H3 5-17 Q T A R Kme2 Sph T G G K A P R],peptide microarray binding signal,"[1]; peptide modifications: H3K9me2 H3S10ph, binder concentration: 50 nM",0.00806 ± 0.00056
same,peptide microarray binding signal,"[1]; peptide modifications: H3K9me2 H3S10ph, binder concentration: 500 nM",0.0147 ± 0.00082
same,peptide microarray binding signal,"[2]; peptide modifications: H3K9me2 H3S10ph, binder concentration: 10 nM",0.03 ± 0.0049
same,peptide microarray binding signal,"[2]; peptide modifications: H3K9me2 H3S10ph, binder concentration: 100 nM",0.0527 ± 0.017
same,peptide microarray binding signal,[3]; [19],0.0068 ± 0.00063
same,peptide microarray binding signal,[3]; [20],0.00639 ± 0.00076
same,peptide microarray binding signal,[4]; [19],0.193 ± 0.067
same,peptide microarray binding signal,[4]; [20],0.0868 ± 0.021
QTARKSTGGKAPR [H3 5-17 Q T A R Kme Sph T G G K A P R],peptide microarray binding signal,"[1]; peptide modifications: H3K9me1 H3S10ph, binder concentration: 50 nM",0.0069 ± 0.00042
same,peptide microarray binding signal,"[1]; peptide modifications: H3K9me1 H3S10ph, binder concentration: 500 nM",0.0164 ± 0.0026
same,peptide microarray binding signal,"[2]; peptide modifications: H3K9me1 H3S10ph, binder concentration: 10 nM",0.0181 ± 0.0013
same,peptide microarray binding signal,"[2]; peptide modifications: H3K9me1 H3S10ph, binder concentration: 100 nM",0.0405 ± 0.00099
same,peptide microarray binding signal,[3]; [21],0.00281 ± 0.00031
same,peptide microarray binding signal,[3]; [22],0.0028 ± 0.00019
same,peptide microarray binding signal,[4]; [21],0.0251 ± 0.0037
same,peptide microarray binding signal,[4]; [22],0.00865 ± 0.0014
QTARKSTGGKAPR [H3 5-17 Q T A R Kme2 S T G G Kme A P R],peptide microarray binding signal,"[1]; peptide modifications: H3K9me2 H3K14me1, binder concentration: 50 nM",0.00589 ± 7.1e-05
same,peptide microarray binding signal,"[1]; peptide modifications: H3K9me2 H3K14me1, binder concentration: 500 nM",0.015 ± 0.0013
same,peptide microarray binding signal,"[2]; peptide modifications: H3K9me2 H3K14me1, binder concentration: 10 nM",0.00812 ± 0.00048
same,peptide microarray binding signal,"[2]; peptide modifications: H3K9me2 H3K14me1, binder concentration: 100 nM",0.0359 ± 0.0037
same,peptide microarray binding signal,[3]; [23],0.00455 ± 0.00086
same,peptide microarray binding signal,[3]; [24],0.00365 ± 0.00015
same,peptide microarray binding signal,[4]; [23],0.217 ± 0.078
same,peptide microarray binding signal,[4]; [24],0.0891 ± 0.021
